Results published in PubChem BioAssay AID1159580 (chemical genetic matrix, 2015).
The campaign covered roughly 5,500 compounds. About 2,000 (36%) were called active. Roughly 18% stayed inconclusive and do not appear here. Rule as the data show it: active = normalized growth mostly below about 0.91 (no sharp cut-off); inconclusive = no clear call, values can overlap the other calls; inactive = mostly above about 0.92. The list shows a part of the results.

Assay: chemical genetic growth profiling, strain panel (AID 1159580);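 also: tested at 20 µM; growth read once vehicle control cultures reached saturation at 30 °C; 1 = growth at the plate median or of vehicle wells; lower values mean less growth of the strain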
Conditions: growth OD

Measured: normalized growth

OCc1ccccc1O
inactive: S. cerevisiae deletion strains, locus YKL068W, stronger effect = lower value 0.994 | S. cerevisiae deletion strains, locus YKL085W, strain MDH1 (second series), stronger effect = lower value 0.992 | S. cerevisiae deletion strains, locus YKL085W, strain MDH1, stronger effect = lower value 0.992 | S. cerevisiae deletion strains, locus YKL160W, strain elf1, stronger effect = lower value 1.04 | S. cerevisiae deletion strains, locus YKL190W, strain CNB1, stronger effect = lower value 1.01 | S. cerevisiae deletion strains, locus YKR001C, strain vps1, stronger effect = lower value 0.989 | S. cerevisiae deletion strains, locus YKR026C, strain gcn3, stronger effect = lower value 1.02 | S. cerevisiae deletion strains, locus YKR091W, strain srl3, stronger effect = lower value 1.01 | S. cerevisiae deletion strains, locus YLL001W, strain dnm1, stronger effect = lower value 1.01 | S. cerevisiae deletion strains, locus YLL026W, stronger effect = lower value 1 | S. cerevisiae deletion strains, locus YLL041C, strain sdh2, stronger effect = lower value 1.01 | S. cerevisiae deletion strains, locus YLR027C, strain aat2, stronger effect = lower value 1.02 | S. cerevisiae deletion strains, locus YLR039C, strain RIC1, stronger effect = lower value 0.988 | S. cerevisiae deletion strains, locus YLR058C, strain SHM2, stronger effect = lower value 1.02 | S. cerevisiae deletion strains, locus YLR102C, strain apc9, stronger effect = lower value 0.981 | S. cerevisiae deletion strains, locus YLR113W, strain HOG1, stronger effect = lower value 1.03 | S. cerevisiae deletion strains, locus YLR221C, strain rsa3, stronger effect = lower value 1.02 | S. cerevisiae deletion strains, locus YLR258W, strain gsy2, stronger effect = lower value 1.02 | S. cerevisiae deletion strains, locus YLR262C, strain YPT6 (second series), stronger effect = lower value 1.06 | S. cerevisiae deletion strains, locus YLR262C, strain YPT6, stronger effect = lower value 1.04 | S. cerevisiae deletion strains, locus YLR268W, strain sec22, stronger effect = lower value 0.969 | S. cerevisiae deletion strains, locus YLR320W, strain mms22, stronger effect = lower value 1.02 | S. cerevisiae deletion strains, locus YLR330W, strain CHS5, stronger effect = lower value 1.01 | S. cerevisiae deletion strains, locus YLR342W, strain FKS1 (second series), stronger effect = lower value 1.01 | S. cerevisiae deletion strains, locus YLR342W, strain FKS1, stronger effect = lower value 1.03 | S. cerevisiae deletion strains, locus YLR357W, strain rsc2, stronger effect = lower value 1.08 | S. cerevisiae deletion strains, locus YLR370C, strain arc18, stronger effect = lower value 1.01 | S. cerevisiae deletion strains, locus YLR371W, strain rom2, stronger effect = lower value 0.989 | S. cerevisiae deletion strains, locus YLR384C, strain iki3, stronger effect = lower value 1.01 | S. cerevisiae deletion strains, locus YLR418C, strain cdc73, stronger effect = lower value 0.962 | S. cerevisiae deletion strains, locus YML016C, strain PPZ1, stronger effect = lower value 1.02 | S. cerevisiae deletion strains, locus YML032C, strain rad52, stronger effect = lower value 0.979 | S. cerevisiae deletion strains, locus YML120C, strain ndi1, stronger effect = lower value 1.01 | S. cerevisiae deletion strains, locus YML124C, strain tub3, stronger effect = lower value 0.997 | S. cerevisiae deletion strains, locus YMR058W, strain fet3, stronger effect = lower value 1.02 | S. cerevisiae deletion strains, locus YMR078C, strain ctf18, stronger effect = lower value 0.993 | S. cerevisiae deletion strains, locus YMR125W, strain sto1, stronger effect = lower value 1.01 | S. cerevisiae deletion strains, locus YMR129W, stronger effect = lower value 1.03 | S. cerevisiae deletion strains, locus YMR205C, strain PFK2, stronger effect = lower value 1.03 | S. cerevisiae deletion strains, locus YMR223W, strain ubp8, stronger effect = lower value 0.994 | S. cerevisiae deletion strains, locus YMR231W, strain pep5, stronger effect = lower value 1.01 | S. cerevisiae deletion strains, locus YMR263W, strain SAP30, stronger effect = lower value 1.02 | S. cerevisiae deletion strains, locus YMR307W, strain GAS1, stronger effect = lower value 1.01 | S. cerevisiae deletion strains, locus YNL067W, strain RPL9B, stronger effect = lower value 1.01 | S. cerevisiae deletion strains, locus YNL071W, strain lat1, stronger effect = lower value 1.04 | S. cerevisiae deletion strains, locus YNL128W, strain TEP1, stronger effect = lower value 1.02 | S. cerevisiae deletion strains, locus YNL153C, strain GIM3, stronger effect = lower value 1.01 | S. cerevisiae deletion strains, locus YNL183C, strain NPR1, stronger effect = lower value 1 | S. cerevisiae deletion strains, locus YNL209W, strain ssb2, stronger effect = lower value 1.02 | S. cerevisiae deletion strains, locus YNL233W, strain BNI4, stronger effect = lower value 1.01 | S. cerevisiae deletion strains, locus YNL248C, strain rpa49, stronger effect = lower value 1.04 | S. cerevisiae deletion strains, locus YNL250W, strain rad50, stronger effect = lower value 0.986 | S. cerevisiae deletion strains, locus YNL271C, strain bni1, stronger effect = lower value 0.98 | S. cerevisiae deletion strains, locus YNL298W, strain CLA4, stronger effect = lower value 0.981 | S. cerevisiae deletion strains, locus YNL307C, strain MCK1, stronger effect = lower value 0.989 | S. cerevisiae deletion strains, locus YNL322C, strain KRE1 (second series), stronger effect = lower value 1.03 | S. cerevisiae deletion strains, locus YNL322C, strain KRE1, stronger effect = lower value 1.01 | S. cerevisiae deletion strains, locus YNR049C, strain mso1, stronger effect = lower value 1.02 | S. cerevisiae deletion strains, locus YNR052C, strain pop2, stronger effect = lower value 0.989 | S. cerevisiae deletion strains, locus YOL006C, strain TOP1, stronger effect = lower value 1.06 | S. cerevisiae deletion strains, locus YOL012C, strain htz1 0.829 | S. cerevisiae deletion strains, locus YOL147C, strain pex11, stronger effect = lower value 0.985 | S. cerevisiae deletion strains, locus YOR001W, strain rrp6, stronger effect = lower value 1.03 | S. cerevisiae deletion strains, locus YOR061W, strain CKA2, stronger effect = lower value 1.02 | S. cerevisiae deletion strains, locus YOR069W, strain VPS5, stronger effect = lower value 1.01 | S. cerevisiae deletion strains, locus YOR070C, strain gyp1, stronger effect = lower value 1.03 | S. cerevisiae deletion strains, locus YOR080W, strain dia2, stronger effect = lower value 1.02 | S. cerevisiae deletion strains, locus YOR083W, strain WHI5, stronger effect = lower value 1.02 | S. cerevisiae deletion strains, locus YOR106W, strain vam3, stronger effect = lower value 1.01 | S. cerevisiae deletion strains, locus YOR136W, strain idh2, stronger effect = lower value 0.992 | S. cerevisiae deletion strains, locus YOR144C, strain elg1, stronger effect = lower value 0.991 | S. cerevisiae deletion strains, locus YOR184W, strain ser1, stronger effect = lower value 0.984 | S. cerevisiae deletion strains, locus YOR231W, strain MKK1, stronger effect = lower value 1.03 | S. cerevisiae deletion strains, locus YOR265W, strain rbl2, stronger effect = lower value 1 | S. cerevisiae deletion strains, locus YOR270C, strain vph1, stronger effect = lower value 1.03 | S. cerevisiae deletion strains, locus YOR290C, strain snf2, stronger effect = lower value 1.01 | S. cerevisiae deletion strains, locus YOR316C, strain cot1, stronger effect = lower value 0.996 | S. cerevisiae deletion strains, locus YPL051W, strain arl3, stronger effect = lower value 1.03 | S. cerevisiae deletion strains, locus YPL078C, strain atp4, stronger effect = lower value 1.02 | S. cerevisiae deletion strains, locus YPL106C, strain sse1, stronger effect = lower value 1.07 | S. cerevisiae deletion strains, locus YPL240C, strain hsp82, stronger effect = lower value 1.01 | S. cerevisiae deletion strains, locus YPL241C, strain CIN2, stronger effect = lower value 1.01 | S. cerevisiae deletion strains, locus YPL256C, strain CLN2, stronger effect = lower value 1.07 | S. cerevisiae deletion strains, locus YPR119W, strain clb2, stronger effect = lower value 0.986 | S. cerevisiae deletion strains, locus YPR141C, strain kar3, stronger effect = lower value 0.992 | S. cerevisiae deletion strains, locus YPR163C, strain tif3, stronger effect = lower value 0.994 | S. cerevisiae deletion strains, locus YPR167C, strain met16, stronger effect = lower value 0.989 | S. cerevisiae deletion strains, strain wtn01, stronger effect = lower value 0.973 | S. cerevisiae strains, strain wild type, stronger effect = lower value 1.01
